{
  "source": "PubChem BioAssay (NCI)",
  "note": "This is part of a sample that, as a whole, favours compounds with a hit. Of some 83,000 tested, about 20% had one in any assay.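 Percent growth is the endpoint: 0 to 100 indicates growth inhibition (40 means 60% inhibition), 0 means no net growth, and negative values indicate cell death.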 A number with no mark means an inactive call. Active and inactive are the calls of the source. How the source made its calls: active means growth percent below 10; inactive means the rest.",
  "data": [
    {"tested_on": "SNB-19 CNS", "assay": "NCI-60 one-dose screen, 48 h (100 = growth as untreated, 0 = no growth, -100 = all killed)", "conditions": "10 µM unless noted", "values": [
      {"smiles": "CC(=O)N1N=C(c2ccc(Cl)cc2)CC1c1c(C)nn(-c2ccccc2)c1N(C)Cc1ccccc1", "note": "(centres undefined)", "growth": "64.4%"},
      {"smiles": "CC1(C)CC2(C)CC(=O)C1C(C(=O)O)C2C(=O)O", "note": "(centres undefined)", "growth": "113%"},
      {"smiles": "COc1ccc(-c2cnc(SCC(=O)Nc3ccc(-c4nc5ccccc5s4)cc3)n2-c2ccc(OC)cc2)cc1", "growth": "98.8%"},
      {"smiles": "COc1ccc2c(c1)[n+](=O)c(C(=O)/C=C/c1cc(OC)c(OC)c(OC)c1)c(C)n2[O-]", "growth": "67.1%"},
      {"smiles": "Nc1c(C(=O)Nc2cccc(Cl)c2)sc2nc3c(cc12)C(O)CCC3", "note": "(centres undefined)", "growth": "65.9%"},
      {"smiles": "COc1cccc(-c2nc(-c3ccc(N)cc3)co2)c1", "growth": "113%"},
      {"smiles": "O=C(Nc1ccccc1S)c1ccccc1", "growth": "100%"},
      {"smiles": "COc1ccc2c(c1)c(CC(=O)[Se]C)c(C)n2C(=O)c1ccc(Cl)cc1", "growth": "24%"},
      {"smiles": "Nc1nc(SCc2cccnc2)c2ncn(C3OC(CO)C(O)C3O)c2n1", "note": "(centres undefined)", "growth": "98.7%"},
      {"smiles": "O=C1c2cc3c(cc2-c2c1c1ccc(Cl)cc1c(=O)n2CCCNCCO)OCO3", "growth": "-62.8% (active)"},
      {"smiles": "N#Cc1c(NC(=O)c2ccco2)[n+]([O-])c2cc(Cl)c(Cl)cc2[n+]1[O-]", "growth": "111%"},
      {"smiles": "Cc1[nH]ccc2cc3nc4ccccc4c3cc12", "growth": "44.9%"},
      {"smiles": "C=C1CC[C@@H]2[C@](C)(COC(C)=O)[C@H](OC(C)=O)CC[C@@]2(C)[C@@H]1CC(NCc1ccccc1)C1=CCOC1=O", "note": "(some centres undefined)", "growth": "68.2%"},
      {"smiles": "COC(=O)c1cc2oc(/C=N\\NC(=O)c3cc4oc(C)c(C)c4[nH]3)cc2[nH]1", "growth": "102%"}
    ]}
  ]
}
